D2 antagonist – HTS Assay for Allosteric Antagonists of the Human D2 Dopamine Receptor: Primary Screen for Antagonists; D(2) dopamine receptor (Homo sapiens), P14416; HEK293 TREx D2 cells, calcium flux, dopamine EC80; inhibition, % at 10 µM; 340,000 tested, 2% active; in the data active = inhibition above about 30%; inactive = below that, where a call was filed; note: 0% is about no effect
Target sequence (P14416 whole entry, looked up): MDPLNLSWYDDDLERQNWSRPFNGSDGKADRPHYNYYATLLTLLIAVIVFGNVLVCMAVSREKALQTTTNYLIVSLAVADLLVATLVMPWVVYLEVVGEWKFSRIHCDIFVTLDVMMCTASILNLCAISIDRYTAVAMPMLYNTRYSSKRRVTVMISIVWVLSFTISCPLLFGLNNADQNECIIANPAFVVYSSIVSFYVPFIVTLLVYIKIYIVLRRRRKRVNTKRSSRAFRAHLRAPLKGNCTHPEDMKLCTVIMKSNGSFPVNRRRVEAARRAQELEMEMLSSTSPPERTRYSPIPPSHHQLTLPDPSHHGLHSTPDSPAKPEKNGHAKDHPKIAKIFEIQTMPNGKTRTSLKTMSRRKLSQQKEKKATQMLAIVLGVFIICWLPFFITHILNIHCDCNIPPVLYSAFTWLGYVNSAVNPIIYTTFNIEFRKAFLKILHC
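Antagonism is scored as inhibition of an EC80 dopamine-evoked calcium signal in a force-coupled, tetracycline-inducible HEK293 T-REx D2 line, with compound present 180 s before agonist.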
D2 PAM-1 – HTS Assay for Positive Allosteric Modulators of the Human D2 Dopamine Receptor: Primary Screen for Potentiators; D(2) dopamine receptor (Homo sapiens), P14416; HEK293 T-REx D2, calcium flux, EC20 dopamine potentiation; potentiation, % at 10 µM; 340,000 tested, 0.34% active;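 active = potentiation over 3 SD above the plate norm, cut at about 30% in these data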; note: 0% is about no effect
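Using a no-wash calcium dye in inducible, force-coupled HEK293 Trex cells expressing D2, we tracked fluorescence each second for 180 s after compound, then for 180 s after EC20 dopamine to detect augmented signalling.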
D2 ag-1 – Beta-Arrestin HTS for Positive Allosteric Modulators of the Human D2 Dopamine Receptor: Agonists. 360,000 tested, 0.084% active. AID 624465, 2012. DiscoveRx PathHunter D2 beta-arrestin, luminescence, 90 min; 100% = 57 uM dopamine signal. D(2) dopamine receptor (Homo sapiens), P14416. activation, % (no concentration beside the values); in the data active = activation above about 40%; inconclusive = between about 15% and that limit
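DiscoveRx PathHunter D2 beta-arrestin cells (2,100/well) attached overnight, then compound-stimulated 90 min at 37 C in HBSS/10 mM HEPES/0.1% Tween-20 buffer; beta-galactosidase complementation read by luminescence after 1 h at ambient temperature. Dopamine 57 uM final (EC100) as control.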
D2 PAM-2 – Beta-Arrestin HTS for Positive Allosteric Modulators of the Human D2 Dopamine Receptor: Potentiators; D(2) dopamine receptor (Homo sapiens), P14416; DiscoveRx D2 beta-arrestin cells, luminescence, 90 min; 100% = 57 uM dopamine signal; AID 624464, 2012; 360,000 tested, 0.23% active; potentiation, % (concentration not given with the values); in the data active = potentiation above about 50%; inconclusive = mostly about 30% to 49%
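D2 cells co-treated with compound plus 50 nM dopamine (EC20) for 90 min at 37 deg C to detect potentiation. Beta-arrestin recruitment was read as enzyme-fragment luminescence after 1 h at ambient temperature. Full response was set by 57 uM dopamine.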
D2 ag-2 – HTS Assay for Allosteric Agonists of the Human D2 Dopamine Receptor: Primary Screen for Agonists. D(2) dopamine receptor (Homo sapiens), P14416. HEK293 T-REx D2 cells, calcium flux agonist mode. activation, % at 2 µM. 340,000 tested, 0.53% active. AID 485358, 2010;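 active = activation over 3 SD above normal in the single-dose calcium agonist read, cut at about 30% in these data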; note: 0% is about no effect
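Agonism is scored from calcium flux in a force-coupled, inducible HEK293 cell line expressing D2, read kinetically for 180 s after compound addition against dopamine controls.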
Starred values were filed as active, the others as inactive; u = inconclusive; x = not tested or not shown; ! = not confirmed by another sample. Most compounds without a hit are left out; they make up all but 2.4% or so of the library.

SMILES	D2 antagonist	D2 PAM-1	D2 ag-1	D2 PAM-2	D2 ag-2
COc1ccc(OC)c2sc(N(Cc3cccnc3)C(=O)c3ccc(C(C)=O)cc3)nc12	x	7.5	x	x	0.4
Cc1ccc2[nH]c3nc(N/N=C/c4cccc(O)c4)nnc3c2c1	36.7*	-10.5	-0.6	-1.8	0.4
CCc1cc(=O)oc2cc(C)cc(OCC(=O)NC(Cc3c[nH]c4ccc(O)cc34)C(=O)O)c12 (centres undefined)	48.3*	-12.2	7.1	20.3	0.6
Cc1ccc(/C=N/n2cnc3sc(C)c(C)c3c2=O)o1	-4.5	47.3*	-1.7	-5.4	-0.2
CN(C)CCOC(c1ccc(Cl)cc1)c1ccccn1 (centres undefined)	0.1	-9.7	97.9*!	-23.5	-0.7
COc1cc2c(cc1Cl)/C(=C\CCN(C)C)c1ccccc1S2	36.5*	-22.4	-3.2	-49.3	2.0
COc1ccc(C(CNC(=O)C(C)Oc2ccc(Br)cc2)N2CCCC2)cc1 (centres undefined)	40.8*	-35.0	-6.6	-28.3	0.3
COc1ccccc1OC1OC2COC(c3ccco3)OC2C(O)C1NC(C)=O (centres undefined)	-10.7	-9.7	2.0	-13.0	1.3
C=CC(COCc1ccccc1)N(C(=O)OC(C)(C)C)S(=O)(=O)c1ccccc1Br (centres undefined)	68.0*	7.3	-0.3	-4.3	0.9
CC(=O)c1cccc(NC(=O)Nc2sc3nc4n(c(=O)c3c2C)CCC(C)CC4)c1 (centres undefined)	x	-2.5	x	x	-0.2
CCN(CC)c1ccc2cc(S(=O)(=O)c3ccc(Cl)cc3)c(=O)oc2c1	-75.8	4.8	-3.0	-1.2	68.0*
NS(=O)(=O)c1ccc(CCNC(=O)COC(=O)CCN2C(=O)C3CC=CCC3C2=O)cc1 (centres undefined)	-9.2	8.3	1.6	-9.2	-0.3
CC(C)CN1CCC(=O)N([C@H](CN=[N+]=[N-])Cc2ccccc2)CC1	-6.0	-4.2	-2.2	-3.6	0.4
COc1ccc(NC(=O)Nc2nnc(N(C)C3CCCCC3)s2)c(OC)c1	x	3.9	x	x	-0.6
COC(=O)c1[nH]c2ccc(Cl)cc2c1NC(=O)Oc1ccccc1	-14.2	5.4	8.1	68.1*	0.2
COc1cc(C2C(=O)N(C3CCC(C)CC3)CC(=O)N2CCc2ccc(Cl)cc2)ccc1OC(C)C (centres undefined)	x	7.6	x	x	0.5
Cc1cc(O)c(C(C)C)cc1N=Nc1ccccc1C(=O)O	9.4	3.8	-5.1	-11.8	-1.3
NNC(=O)CNS(=O)(=O)c1ccc([N+](=O)[O-])cc1	49.1*	8.4	7.0	15.4	2.1
O=S(=O)(Nc1ncn[nH]1)c1ccc2ccccc2c1	-10.9	4.4	-1.9	18.5	0.4
COCCNCCCOc1ccc(Br)cc1Cl	33.2*	-27.7	-0.6	-38.7	0.3
CC(CNC(=O)c1ccc2c(c1)nc1n2CCCCC1)c1ccccc1 (centres undefined)	x	-5.2	x	x	-0.4
CC(C)OP(=O)(c1ccc(N(C)C)cc1)C(O)c1ccncc1 (centres undefined)	31.7*	5.3	-0.7	-2.1	0.2
Cc1ccc(/C=N\NC(=O)c2ccc3c(c2)OCO3)o1	32.0*	-24.2	-0.5	-15.8	0.3
CC(C)Cc1nc(N2CCC(C(N)=O)CC2)c2nnn(Cc3ccccc3)c2n1	x	x	-3.2	-10.2	x
Cc1cccc(C)c1N1C(=O)CC(N(O)c2ccccc2)C1=O (centres undefined)	-18.6	-5.0	6.7	51.1*	-0.8
SMILES	D2 antagonist	D2 PAM-1	D2 ag-1	D2 PAM-2	D2 ag-2
Cc1cccnc1NC(=O)CSc1nnc(Cc2ccccc2)o1	44.4*	-3.6	-0.9	-4.9	0.2
Cc1nn(-c2ccccc2)c2nc(C3CC3)cc(C(=O)Nc3ccc(F)cc3)c12	x	-3.7	x	x	1.2
CC(C)C[C@@H](CO)N1CCN(Cc2ccccc2)CCC1=O	x	0.8	-3.2	-9.1	x
O=C(NCC(O)COc1ccc([N+](=O)[O-])cc1)Nc1ccccc1 (centres undefined)	-25.5	-9.5	-2.2	-5.8	0.0
Cc1cc(C(=O)NCc2ccccc2C)c2c(C)nn(-c3cccc(F)c3)c2n1	x	-9.4	x	x	0.4
COc1ccc(NCc2cc3ccc(OC)cc3n(CC(=O)Nc3ccc(C)c(C)c3)c2=O)cc1	x	-5.3	x	x	-0.3
COc1cccc(CN(C(=O)c2ccc(C(C)(C)C)cc2)C2CCS(=O)(=O)C2)c1 (centres undefined)	x	x	x	x	2.5
COc1ccc(OC)c(NC(=O)c2ccc(OCC(=O)N3CCOCC3)c(OC)c2)c1	-13.7	-8.8	1.2	-4.2	10.0
COc1ccc(Cc2c(C3CCCCC3)nc3c(C)cc(Br)cn23)c(C)c1	x	x	-6.8	-5.3	x
Cc1ccc([N+](=O)[O-])c(OCCCN2CCCCCC2)c1	70.9*	-27.3	-3.9	-18.4	-0.3
CCN1CCc2c(C#N)c(N3CCCCC3)nc(NCc3ccccc3)c2C1	11.1	-22.1	-1.5	-28.4	-0.3
CCCCC(=O)N1CCN(c2ccc(OC)cc2[N+](=O)[O-])CC1	30.0*	8.6	-0.4	-0.5	-0.4
Cn1c(CCN2CCCCC2)nc2cc(NS(=O)(=O)c3ccccc3)ccc21	37.9*	-15.6	-4.1	-12.5	-1.0
Cc1ccc2nc(CSc3nnc(-c4ccncc4)n3C)cc(=O)n2c1	71.2*	-4.4	-1.9	18.0	-0.5
CCn1nc(NC(=O)c2ccncc2)c2cc3cc(C)ccc3nc21	-2.9	34.5*	-2.8	-13.9	-0.3
CCc1ccc(-n2nc(CO)c(C(=O)NCCc3ccccc3)n2)cc1	x	0.6	x	x	-0.9
COc1ccc(-c2cn3nc(SCC(=O)Nc4ccc(C)c(Cl)c4)ccc3n2)cc1	x	-6.1	x	x	0.4
CCOC(=O)COc1cc(C)c(Cl)cc1C(=O)c1ccn2nc(-c3ccc(OC)cc3)cc2n1	x	7.4	x	x	-0.1
CC(=O)OC[C@@H]1CN(Cc2cccc(C(F)(F)F)c2)C[C@H](n2cnc3c(NCc4ccco4)ncnc32)O1	x	x	11.1	10.8	x
CCC1CCCCN1S(=O)(=O)c1ccc(NC(=O)c2snnc2C)cc1 (centres undefined)	-8.4	36.3*	4.3	-2.9	0.4
O=C(NC1=C(Nc2ccc(F)cc2)C(=O)c2ccccc2C1=O)c1ccc(Cl)cc1	-4.3	-0.8	9.7	70.3*	0.0
O=C(NCc1ccccc1)c1n[nH]nc1-c1ccccc1O	30.8*	8.2	-0.5	-8.0	0.0
NC(=O)c1c(NC(=O)c2c(F)cccc2F)sc2c1CCN(Cc1ccccc1)C2	-16.7	-2.1	-1.0	-7.2	28.5
O=C(COC(=O)CSc1nnc(-c2ccc(Cl)cc2)o1)Nc1cc(Cl)ccc1Cl	4.6	-5.1	-3.0	-14.7	0.0
Cc1cc(C(N)=O)c2ccccc2n1	49.8*	-13.9	2.4	8.4	-1.2
CC(C)C(=O)N(c1cc2sc(=O)oc2c2ccccc12)S(=O)(=O)c1cccs1	-12.1	-6.8	u	75.3*	1.0

Bioassay records from PubChem BioAssay.
